Pf growth 96h: inhibits malaria parasite growth, 96 h. Potency, µM (doses to about 28.7 µM), for inactives: at the top dose activity change, negative = inhibition, most hits filed as inhibitors. 320,000 tested, 6.9% active. P. falciparum luciferase reporter growth, 96 h. AID 504834; further: potency means the concentration at half of the fitted maximal effect
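Luminescence readout: decreased luciferase signal marks inhibited growth of reporter-expressing P. falciparum in infected red cells (2% hematocrit, 0.05% parasitemia final), exposed to compound two generations (96 h, 37 C, 5% CO2).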
Pf growth 48h: P. falciparum growth inhibition at 48 hours (one generation); P. falciparum luciferase growth in erythrocytes, 48 h; Potency, µM (top dose mostly 28.7 µM), for the others: at the highest dose activity change, negative = inhibition, actives largely listed as inhibitors; 310,000 tested, 5.9% active; AID 504832; further: potency means the concentration at half of the fitted maximal effect
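First compound was added to culture medium, then infected red cells at 0.1% parasitemia and 2% hematocrit (final). After incubation at 37 C under 5% CO2, luciferase detection reagent was dispensed and light output recorded.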
HCV inhibitor: blocks hepatitis C virus | AID 651820 | 340,000 tested, 3.4% active | Potency, µM (titrated, usually from 41.8 µM), without a hit: at the highest dose activity change, negative = inhibition, hits mostly inhibitors | Huh7.5.1 HCVcc-Cre infection, luciferase reporter, 44 h; further: potency means the concentration at half of the fitted maximal effect
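Whole-lifecycle infectious HCVcc-Cre system; cells 1,000/well, compound then virus (~0.5 moi) added 4 h after plating, 44 h culture. Luciferase read 15 sec following 15 min substrate incubation, room temp.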
Marburg entry inh: blocks Marburg virus binding to or entry into cells | Marburg virus pseudotyped entry inhibition, cell reporter | Potency, µM (titrated, usually from 37.8 µM), without a hit: top-dose activity change, negative = inhibition, actives largely listed as inhibitors | 300,000 tested, 1.8% active | AID 540276; calls by dose curve; tested in HEK293 cells; further: potency means the concentration at half of the fitted maximal effect
LASV entry inh: inhibitors of Lassa virus binding or cell entry | Lassa virus pseudotype entry inhibition, cell reporter | Potency, µM (series often up to 37.9 µM), without a hit: at the highest dose activity change, negative = inhibition, usual class: inhibitors | 300,000 tested, 1.2% active | AID 540256; calls by dose curve; tested in HEK293 cells; further: potency means the concentration at half of the fitted maximal effect; nearly all actives have a fitted effect of over 50% in size
HCMV inh: inhibitors of human cytomegalovirus. activity change, negative = inhibition, % at 57.5 µM. AID 1259415. 410,000 tested, 4.5% active. HFF cells, HCMV-luciferase reporter, 72 h; hits give low values; in the data active means activity change below about -60%; inconclusive means no clear call, values can overlap the other calls; inactive means above about -39%
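HFF cells seeded 16 h at 37C, treated with compounds, infected with luciferase-reporter HCMV at MOI 1 PFU/cell; luciferase read at 72 h post infection, normalized to buffer-only and Salinomycin controls.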
Numbers without * were called inactive; i = inactive; ? = inconclusive; . = no result shown; + = active, no number; [ ] = another dose, or the depositor's remark. Only some compounds are listed: those with a hit (about 14% of all), similar ones and a draw of the others. Unless noted, the call rests on the fitted dose curve; in most records, active means well fitted inhibition curve with a large enough effect; inconclusive means small, poorly fitted or top-dose-only effect, or another doubt; inactive means no such curve, though single readings can be large or run the other way. On the % scale 0 is the no-effect control and ±100 the full control effect.

SMILES	Pf growth 96h	Pf growth 48h	HCV inhibitor	Marburg entry inh	LASV entry inh	HCMV inh
CCOC(=O)C1=C[C@@H](C(C)(C)C)N(S(=O)(=O)c2ccc([N+](=O)[O-])cc2)[C@H]1c1ccccc1	.	.	.	.	.	-75*
O=C(NCc1ccccn1)c1nn(-c2ccccc2F)nc1CO	.	.	.	3%[46.1 µM]	?	?
C(=C\c1ccccc1)/C=N/Nc1nc(N2CCOCC2)nc(N2CCOCC2)n1	?	-9%	-11%	-28%	15%	-37
COc1ccc(CCNC(=O)Cn2cc(C(=O)c3ccccc3)c(=O)c3ccc(C)nc32)cc1OC	.	.	.	.	16%[46.1 µM]	12
CCc1ccc(C(=O)CCC(=O)Nc2ccc(OC)c(S(=O)(=O)N3CCCCC3)c2)cc1	?	-25%	?	?	?	54
CCOc1ccc(NC(=O)Cn2cnc3c(oc4ccccc43)c2=O)cc1	.	.	.	.	10%[46.1 µM]	7
CNc1oc(-c2ccc(Cl)cc2)nc1P(=O)(c1ccccc1)c1ccccc1	15µM*	?	?	-38%	?	60
COc1ccc(Cn2c(=S)[nH]c3ccccc3c2=O)cc1	?	.	-25%	.	.	-20
COc1cccc(C(=O)C(=O)NC(C)(C)C)c1	.	.	.	.	.	38
CCOc1ccc(Sc2cc(C(=O)NCc3ccc(F)cc3)c3ccccc3n2)cc1	.	.	.	.	1%[46.1 µM]	-35
C/C(=N\NC(=O)c1nnn(-c2nonc2N)c1-c1cccs1)c1ccc(O)cc1	12µM*	12µM*	?	8%[46.1 µM]	-35%[46.1 µM]	0
CCOC(=O)c1c(-c2ccsc2)csc1N	-4%	2.9µM*	-23%	7%	-11%	-24
CCN1CCN(S(=O)(=O)c2ccc(S(=O)(=O)N(CC)Cc3ccccc3)cc2)CC1	?	13µM*	-11%	-19%	-11%	7
O=C(O)CN1C(=O)COc2ccc(S(=O)(=O)N3CCCCCC3)cc21	?	26%	22%	.	.	-61*
COc1ccccc1CNC(=O)CCc1c(C)c2cc3c(C)c(C)oc3cc2oc1=O	.	.	.	?	6%[46.1 µM]	?
CCCNC(=O)c1c(NC(=O)C2COc3ccccc3O2)sc2c1CCCC2 (stereo not drawn)	10µM*	5%	-6%	10%	3%	?
CCc1cccc(OCC(=O)Nc2ccc(S(=O)(=O)Nc3cc(C)nc(C)n3)cc2)c1	.	.	.	29%[46.1 µM]	3%[46.1 µM]	-10
O=C(NCC(c1cccnc1)N1CCc2ccccc2C1)c1ccc(F)c(F)c1 (stereo not drawn)	.	.	.	.	22%[46.1 µM]	-3
CC(C)(C)C1=CC=C(C(C)(C)C)C(=O)C1=O	?	10%	.	.	.	.
COC(=O)c1ccccc1NC(=O)CSc1cc(-c2ccccc2)nc(C)n1	.	.	.	20%[46.1 µM]	-7%[46.1 µM]	17
CCOc1ccc(Nc2nc(-c3cccc(Cl)c3)c3c(n2)-c2ccccc2OC3)cc1	.	.	.	-1%[46.1 µM]	14%[46.1 µM]	-75*
CCCCNC(=O)C1(C)CCCCN1C(=O)c1ccc(F)c(C)c1 (stereo not drawn)	.	.	.	.	.	20
O=C(CN1C2CCCC1CC(NC(=O)c1ccccc1)C2)Nc1ccccc1 (stereo not drawn)	8.3µM*	?	-1%	-23%[46.1 µM]	-23%	-22
CCCCOc1ccc(C(=O)NCC(=O)NCC(c2cccs2)N2CCOCC2)cc1 (stereo not drawn)	-12%	?	-2%	.	.	+
S=C(NCCc1ccccc1)NCC(c1ccco1)N1CCCCC1 (stereo not drawn)	2.6µM*	?	-8%	?	?	-30
CCOc1ccc(C(CC(=O)O)NC(=O)c2cccs2)cc1 (stereo not drawn)	?	-23%	14%	97%	-1%	-23
CC(C)c1ccc(C(=O)N2CCOCC2c2cc(C(=O)Nc3ccccc3)no2)cc1 (stereo not drawn)	.	.	.	.	.	8
O=C1N(c2ccccc2C(F)(F)F)OC1(Cc1ccccc1)c1ccccc1 (stereo not drawn)	?	1µM*	-7%	.	.	30

Bioassay records (PubChem BioAssay)
